Tests used:
Experiment in all cases: pooled miR-30 sensor sort-seq; sequence = guide strand
Settings in all cases: shRNA
HOXD12 = target: HOXD12
HOXA6 = target: HOXA6
HOXD4 = target: HOXD4
HP1BP3 = target: HP1BP3
HPD = target: HPD
HS6ST1 = target: HS6ST1
IKBKAP = target: IKBKAP
IL16 = target: IL16
IL12RB2 = target: IL12RB2
IL13RA1 = target: IL13RA1
IL10 = target: IL10
IL7 = target: IL7
IPO9 = target: IPO9
ITFG1 = target: ITFG1
JDP2 = target: JDP2
JMJD1C = target: JMJD1C
JMJD8 = target: JMJD8
JOSD1 = target: JOSD1
Note: reference of the scale not given here.

## ATTTTGACTTGCTGGTCGCTGA
HOXD12
  sensor-assay potency score (higher = more potent): -0.889

## TTGATGAGCTTGTTTTCCTTTT
HOXA6
  sensor-assay potency score (higher = more potent): -0.78

## TCGGACTGACTGTAGGCCCGGG
HOXD4
  sensor-assay potency score (higher = more potent): -0.239

## TTAGCCTGCTCTTCGGGTCCGT
HOXD12
  sensor-assay potency score (higher = more potent): -0.755

## TTTTCGAATAGCAACCACTGAT
HP1BP3
  sensor-assay potency score (higher = more potent): -0.782

## TTTGACTTGCTGGTCGCTGAGG
HOXD12
  sensor-assay potency score (higher = more potent): -0.827

## TTATAGTCCACATATTCCTGGA
HPD
  sensor-assay potency score (higher = more potent): 0.144

## TTCCTCTGAACTTATGTCTGGT
HP1BP3
  sensor-assay potency score (higher = more potent): 0.357

## TGGAGAAGTAGAAAGAGTCTGG
HOXD12
  sensor-assay potency score (higher = more potent): -0.0412

## TGTCATGTTCAAGTTGAGCGGG
HOXD12
  sensor-assay potency score (higher = more potent): -0.623

## TTATGTTCTCAGTAGCTCCTGC
HOXD4
  sensor-assay potency score (higher = more potent): 0.0954

## TTGGTGAGGGACACACTCCCGG
HS6ST1
  sensor-assay potency score (higher = more potent): -0.875

## TTGAATATCCCTGAACTCCAGG
IKBKAP
  sensor-assay potency score (higher = more potent): -0.562

## TTCCTTGTGACAATCACAGCTT
IL16
  sensor-assay potency score (higher = more potent): 0.571

## TTCTGGAGCAACACCAACGAAG
IL12RB2
  sensor-assay potency score (higher = more potent): -0.95

## TTCTACAGAAACATCACTGGCT
IL16
  sensor-assay potency score (higher = more potent): 0.755

## TTTAGGAACAACCTTTTGCTGG
IL16
  sensor-assay potency score (higher = more potent): -0.755

## TTTCTTATCTTGTTTGTCGCCA
IL13RA1
  sensor-assay potency score (higher = more potent): 0.315

## TAGGCTTCTATGTAGTTGATGA
IL10
  sensor-assay potency score (higher = more potent): -0.258

## TAACAACAAGTTGTCCAGCTGA
IL10
  sensor-assay potency score (higher = more potent): 0.191

## TTCCATGTCCATATTACTGTGC
IL13RA1
  sensor-assay potency score (higher = more potent): -0.274

## TTAGCTGTAGAGTATACTCAGT
IL12RB2
  sensor-assay potency score (higher = more potent): -0.26

## TAGTAGAGAGTATAGTTAGTGT
IL13RA1
  sensor-assay potency score (higher = more potent): -0.663

## TACCAGACATCTAACATCCCAG
IL12RB2
  sensor-assay potency score (higher = more potent): -0.395

## TTGGTCTCGAAGTTCCCGCAGC
IL16
  sensor-assay potency score (higher = more potent): -0.85

## TTAACAACAAGTTGTCCAGCTG
IL10
  sensor-assay potency score (higher = more potent): -0.0308

## TTGTACAGGATTAACTTGTTAC
IL12RB2
  sensor-assay potency score (higher = more potent): -0.744

## TTGACCATTATTTGGACACTGT
IL13RA1
  sensor-assay potency score (higher = more potent): 0.157

## TTTCTAGATCTGCTCCTCCTGC
IL16
  sensor-assay potency score (higher = more potent): -0.608

## TTTCACAGGGAAGAAATCGATG
IL10
  sensor-assay potency score (higher = more potent): -0.836

## TTTTCTATCAGCACTACAGAGT
IL13RA1
  sensor-assay potency score (higher = more potent): -0.723

## TTAACCATATTCCAGAGCCTGC
IL12RB2
  sensor-assay potency score (higher = more potent): -1.49

## TTTGTTCTGAGGCTGCTCCTTT
IL16
  sensor-assay potency score (higher = more potent): 0.156

## TTTAACAACAAGTTGTCCAGCT
IL10
  sensor-assay potency score (higher = more potent): 0.786

## TTTGACTCTTATTCTGACTGTG
IL13RA1
  sensor-assay potency score (higher = more potent): 0.568

## TTGAATTTCATCACTATTGATA
IL12RB2
  sensor-assay potency score (higher = more potent): -0.279

## TTGACTCTTATTCTGACTGTGT
IL13RA1
  sensor-assay potency score (higher = more potent): 0.685

## TTTGCTTTAATCAACAGCCACG
IL12RB2
  sensor-assay potency score (higher = more potent): -1.11

## TTGATTCTTCTGTCAAACTTGT
IL12RB2
  sensor-assay potency score (higher = more potent): 0.0343

## ATCTCGGAGATCTCGAAGCATG
IL10
  sensor-assay potency score (higher = more potent): -1.73

## TTGTTCAAAACTGGAATCCTTC
IL13RA1
  sensor-assay potency score (higher = more potent): -0.391

## ATAGACTACAATTTGAGCTGGC
IL13RA1
  sensor-assay potency score (higher = more potent): 0.897

## TTCTTATCTTGTTTGTCGCCAA
IL13RA1
  sensor-assay potency score (higher = more potent): -0.0977

## TAGATCAGGAACACTGCTGGGC
IL16
  sensor-assay potency score (higher = more potent): 0.521

## TTGAATTTGCTGCAGACACAGC
IL12RB2
  sensor-assay potency score (higher = more potent): -0.876

## TTCTCCAGTGTCACCGTGCAGA
IL16
  sensor-assay potency score (higher = more potent): -0.677

## TTGTCTACTGTAGTCAATGTGC
IL12RB2
  sensor-assay potency score (higher = more potent): -0.32

## TGAAAGAAAGTCTTCACTCTGC
IL10
  sensor-assay potency score (higher = more potent): 0.368

## TTGCTTCTCATAGATGTCGTAC
IL13RA1
  sensor-assay potency score (higher = more potent): -0.044

## TTTTGCTTTAATCAACAGCCAC
IL12RB2
  sensor-assay potency score (higher = more potent): -1.02

## TTGCAGACAAACAAGGTTGTAC
IL12RB2
  sensor-assay potency score (higher = more potent): 0.163

## TACAGAGTCGGTTTCCTCCTTG
IL13RA1
  sensor-assay potency score (higher = more potent): 0.15

## TTTCTCCTGATGACAATCGTGA
IL16
  sensor-assay potency score (higher = more potent): -0.801

## TAGGAAACACAAGTCATTCAGT
IL7
  sensor-assay potency score (higher = more potent): 0.00202

## TATAGGAGAATGTATCATCATC
IPO9
  sensor-assay potency score (higher = more potent): -0.789

## TACTTGTAGTGGTCAATGCTGG
ITFG1
  sensor-assay potency score (higher = more potent): -0.574

## TATCAATGCACTGTGATTCTTG
ITFG1
  sensor-assay potency score (higher = more potent): 0.396

## TACTGTATCACATCGAGTGATT
JDP2
  sensor-assay potency score (higher = more potent): -0.618

## TTTATCTCTAGAACTCTTCCTT
JMJD1C
  sensor-assay potency score (higher = more potent): 0.72

## TATCTGTTCATAACAAACAAAC
JDP2
  sensor-assay potency score (higher = more potent): -1.71

## TTAGGAGTTACACACAACGGCC
JDP2
  sensor-assay potency score (higher = more potent): -1.56

## TTGTGGTAGGAGTAGGTGTTGG
JMJD8
  sensor-assay potency score (higher = more potent): -1.22

## TATCTGTGTAATAAAATCCGTG
JMJD8
  sensor-assay potency score (higher = more potent): -0.911

## TATCTCTAGAACTCTTCCTTTC
JMJD1C
  sensor-assay potency score (higher = more potent): -0.557

## ATAACAAACAAACCATAGCATA
JDP2
  sensor-assay potency score (higher = more potent): -1.75

## TTTACATTTATCTTGGAGGTTT
JMJD1C
  sensor-assay potency score (higher = more potent): -0.435

## TCTTCTTGTTCCGGCATCGGGC
JDP2
  sensor-assay potency score (higher = more potent): -0.866

## TTGAGCGTAGCATGCCACCAGC
JMJD8
  sensor-assay potency score (higher = more potent): -0.983

## TTTCCCAGCATGCTCTTCTTGT
JOSD1
  sensor-assay potency score (higher = more potent): -0.498

## TTTCCTTCGCTCCTCTTCCTCA
JDP2
  sensor-assay potency score (higher = more potent): -0.612

## TACCTCTTCTGGTACCACCAGC
JOSD1
  sensor-assay potency score (higher = more potent): -0.788

## TATACATAGTTTATGTTCCTGG
JMJD8
  sensor-assay potency score (higher = more potent): -0.256

## TACTGCTGCACGAACTCCGCGT
JMJD8
  sensor-assay potency score (higher = more potent): -0.255

## TTCAATTTTAAAACAACTGTTT
JMJD1C
  sensor-assay potency score (higher = more potent): -0.691

## TTTATACTGTATCACATCGAGT
JDP2
  sensor-assay potency score (higher = more potent): -0.987

## TAGGAGTAGGTGTTGGCGGTGC
JMJD8
  sensor-assay potency score (higher = more potent): 0.392

## TATCTTGTCAACATCTTTCCCA
JMJD1C
  sensor-assay potency score (higher = more potent): 0.56

## TAAACATTCGGTGAGTATGTGC
JDP2
  sensor-assay potency score (higher = more potent): -0.401

## ATTGACAGAACTTATCACCTAT
JMJD1C
  sensor-assay potency score (higher = more potent): 0.441

## TTTTAGAAACTTCCTGAGCTCG
JOSD1
  sensor-assay potency score (higher = more potent): -0.609

## TATACTGTATCACATCGAGTGA
JDP2
  sensor-assay potency score (higher = more potent): -0.648

## TTTGTGGTAGGAGTAGGTGTTG
JMJD8
  sensor-assay potency score (higher = more potent): -1.04

## TTTCATTCTGAGTTCCATCCTC
JDP2
  sensor-assay potency score (higher = more potent): 0.428

## TAGCATGCCACCAGCGGTCGGG
JMJD8
  sensor-assay potency score (higher = more potent): -0.51
